Results published in PubChem BioAssay.
Activity calls are given as the source filed them. Unless noted, how the calls were made is not given here.

How the values were obtained:
[1] = test system: Wnt5a (protein binding on small-molecule microarray); assay: small molecules binding Wnt5a protein – biophysical, small-molecule microarray, 635/667 nm fluorescence, primary screen (AID 1142); settings: 635 nm fluorescence, higher = more signal;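 further: fluorescence read at 667 nm with signal to noise per printed feature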
[2] = ATP-based viability of Huh7 replicon cells – cell-based, CellTiter-Glo luminescence, basal, 48 h, cytotoxicity control for HCV replication inhibitor project, primary screen (AID 1143); settings: higher = more signal, called active from +8 up or from −8 down;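 further: Huh7 hepatoma cells carrying a hepatitis C replication reporter with no stimulus; test concentration not given here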
[3] = Pseudomonas biofilm growth suppression – PAO1 strain, BacTiter-Glo luminescence, LB-PBS, primary screen (AID 1144); settings: P. aeruginosa PAO1 biofilm, 12 h, higher = more signal
[4] = basal CRE-LacZ reporter activity in PC12 – cell-based, unstimulated, primary screen (AID 1145); settings: no forskolin, luminescence, 4.5 h, higher = more signal, called active from +8 up or from −8 down
[5] = forskolin-driven CRE-LacZ activity in PC12 – cell-based, CRE-LacZ reporter, forskolin-stimulated, primary screen (AID 1146); settings: luminescence, 4.5 h, higher = more signal, called active from +8 up or from −8 down;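 further: PC12 cells with 6xCRE LacZ reporter stimulated by forskolin 10 µM; beta-galactosidase reporter signal reflecting CREB driven transcription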
[6] = target: Streptavidin (Streptomyces avidinii) (UniProt P22629); assay: compounds binding control protein streptavidin – biophysical, small-molecule microarray, 635/667 nm fluorescence, artefact control for SMM compound annotation, primary screen (AID 1147); settings: higher = more signal;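 further: signal reflects streptavidin binding to arrayed compounds as a control protein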
[7] = probe aInhba binding on compound microarray – biochemical, small-molecule microarray, 635/667 nm fluorescence, primary screen (AID 1148); settings: higher = more signal;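 further: score merges 667nm spot fluorescence with signal-to-noise for antibody binding to printed compounds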
[8] = target: Torsin-1A (Homo sapiens) (UniProt O14656); assay: TOR1A wild-type binding on microarray – cell lysate, small-molecule microarray, lysate, 635/667 nm, primary screen (AID 1149); settings: COS7 hTOR1A-WT lysate, 635 nm fluorescence, higher = more signal
[9] = target: Torsin-1A (Homo sapiens) (UniProt O14656); assay: torsin A mutant lysate binding on microarrays – cell lysate, small-molecule microarray, COS7 lysate, 635/667 nm fluorescence, primary screen (AID 1150); settings: COS7 hTOR1A mutant lysate, 635 nm fluorescence, higher = more signal;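 further: score pools 667 nm emission and signal to noise measuring lysate protein binding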
[10] = test system: Sonic hedgehog protein (Shh); assay: Sonic hedgehog microarray binding compounds – biochemical, small-molecule microarray, 635/667 nm fluorescence, primary screen (AID 1151); settings: 635 nm fluorescence, higher = more signal;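 further: Shh protein binding to compounds spotted on small-molecule microarray slides; score combines spot fluorescence intensity with signal-to-noise across triplicate slides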
[11] = optical density shifts of acrAB sulA E. coli – strain DRC41, OD650, 48 h, E. coli filamentation inducer project, primary screen (AID 1152); settings: higher = more signal, called active from +8 up or from −8 down;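 further: E. coli MC1000 strain DRC41 lacking acrAB efflux pump and sulA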
[12] = probe aLefty1 binding on compound microarray – biochemical, small-molecule microarray, 635/667 nm fluorescence, primary screen (AID 1153); settings: higher = more signal;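 further: score merges spot fluorescence with signal-to-noise ratio from the scanned slide images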
[13] = plasmodial surface anion channel blockers, osmotic lysis – cell-based, P. falciparum Indochina, OD700, 1 h, primary screen (AID 1154); settings: P. falciparum Indochina infected RBC osmotic lysis, higher = more signal, called active from +8 up or from −8 down
[14] = plasmodial surface anion channel blockers, osmotic lysis – cell-based, P. falciparum Indochina, OD700, 2 h, primary screen (AID 1155);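 further: lysis reports solute entry through the parasite surface anion channel PSAC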; settings: P. falciparum Indochina infected erythrocytes, higher = more signal, called active from +8 up or from −8 down
[15] = changes in parasitized red cell lysis, either direction – P. falciparum Indochina, OD700, 3 h, PSAC antagonist project, primary screen (AID 1156); settings: P. falciparum-infected erythrocytes, osmotic lysis, higher = more signal, called active from +8 up or from −8 down
[16] = plasmodial surface anion channel blockers, osmotic lysis – cell-based, P. falciparum Indochina, OD700, 18 h, primary screen (AID 1157); settings: P. falciparum Indochina infected erythrocytes, osmotic lysis OD700, 18 h; higher = more signal, called active from +8 up or from −8 down
[17] = S6 kinase pathway phospho-S6 level changes – cell-based, A549, cytoblot, luminescence, serum-stimulated, primary screen (AID 1158); settings: 5 h, higher = more signal;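 further: serum-stimulated A549 lung adenocarcinoma cells; signal is phosphorylated S6 detected by cytoblot immunostaining with HRP secondary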
[18] = target: NADPH oxidase 2 (Homo sapiens) (UniProt P04839); assay: compounds shifting NOX2 Amplex Red fluorescence – cell-based, HEK293-NOX2, PMA-stimulated, NOX inhibitor project, primary screen (AID 1159); settings: 45 min, higher = more signal, called active from +8 up or from −8 down; further: test concentration not given here
[19] = target: NADPH oxidase 4 (Homo sapiens) (UniProt Q9NPH5); assay: compounds shifting NOX4 Amplex Red fluorescence – cell-based, HEK293-NOX4, tetracycline-induced, NOX inhibitor project, primary screen (AID 1160); settings: HEK293-NOX4, Amplex Red H2O2 fluorescence, 45 min; higher = more signal, called active from +8 up or from −8 down
[20] = target: NADPH oxidase 5 (Homo sapiens) (UniProt Q96PH1); assay: compounds shifting NOX5 Amplex Red fluorescence – cell-based, HEK293-NOX5, NOX inhibitor project, primary screen (AID 1161); settings: HEK293-NOX5, ionomycin, 45 min, higher = more signal
Chain of NADPH oxidase 5 (Homo sapiens) (Q96PH1 whole entry, looked up): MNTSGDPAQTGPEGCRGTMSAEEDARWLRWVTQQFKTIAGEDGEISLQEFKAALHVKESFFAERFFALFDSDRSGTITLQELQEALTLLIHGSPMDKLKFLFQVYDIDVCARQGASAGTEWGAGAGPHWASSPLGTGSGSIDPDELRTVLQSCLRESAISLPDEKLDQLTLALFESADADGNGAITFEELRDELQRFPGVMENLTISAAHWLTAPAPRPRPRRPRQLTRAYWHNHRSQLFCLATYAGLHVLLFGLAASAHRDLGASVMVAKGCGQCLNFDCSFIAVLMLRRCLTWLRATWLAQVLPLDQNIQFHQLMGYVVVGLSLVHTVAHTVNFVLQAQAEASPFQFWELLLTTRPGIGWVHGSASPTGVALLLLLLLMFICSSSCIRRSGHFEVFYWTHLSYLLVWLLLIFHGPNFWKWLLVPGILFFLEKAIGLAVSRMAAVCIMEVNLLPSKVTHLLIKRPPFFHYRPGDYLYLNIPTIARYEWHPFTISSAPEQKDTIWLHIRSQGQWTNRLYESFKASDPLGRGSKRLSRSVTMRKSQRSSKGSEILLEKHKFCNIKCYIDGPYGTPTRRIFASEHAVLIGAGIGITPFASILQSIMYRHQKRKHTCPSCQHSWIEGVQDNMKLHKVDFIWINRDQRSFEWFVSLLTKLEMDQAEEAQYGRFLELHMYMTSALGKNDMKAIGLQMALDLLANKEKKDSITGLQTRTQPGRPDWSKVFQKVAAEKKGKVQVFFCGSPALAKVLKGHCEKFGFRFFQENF

Chain of Torsin-1A (Homo sapiens) (O14656 whole entry, looked up): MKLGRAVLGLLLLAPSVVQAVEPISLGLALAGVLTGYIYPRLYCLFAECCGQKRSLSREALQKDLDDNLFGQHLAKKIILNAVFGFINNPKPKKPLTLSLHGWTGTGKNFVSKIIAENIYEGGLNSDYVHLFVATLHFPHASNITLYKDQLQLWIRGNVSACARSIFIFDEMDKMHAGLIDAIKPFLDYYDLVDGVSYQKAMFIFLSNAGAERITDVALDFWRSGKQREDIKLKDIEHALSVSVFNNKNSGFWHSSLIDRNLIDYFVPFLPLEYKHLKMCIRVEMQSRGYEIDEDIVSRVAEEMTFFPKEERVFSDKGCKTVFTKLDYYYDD
Chain of NADPH oxidase 2 (Homo sapiens) (P04839 whole entry, looked up): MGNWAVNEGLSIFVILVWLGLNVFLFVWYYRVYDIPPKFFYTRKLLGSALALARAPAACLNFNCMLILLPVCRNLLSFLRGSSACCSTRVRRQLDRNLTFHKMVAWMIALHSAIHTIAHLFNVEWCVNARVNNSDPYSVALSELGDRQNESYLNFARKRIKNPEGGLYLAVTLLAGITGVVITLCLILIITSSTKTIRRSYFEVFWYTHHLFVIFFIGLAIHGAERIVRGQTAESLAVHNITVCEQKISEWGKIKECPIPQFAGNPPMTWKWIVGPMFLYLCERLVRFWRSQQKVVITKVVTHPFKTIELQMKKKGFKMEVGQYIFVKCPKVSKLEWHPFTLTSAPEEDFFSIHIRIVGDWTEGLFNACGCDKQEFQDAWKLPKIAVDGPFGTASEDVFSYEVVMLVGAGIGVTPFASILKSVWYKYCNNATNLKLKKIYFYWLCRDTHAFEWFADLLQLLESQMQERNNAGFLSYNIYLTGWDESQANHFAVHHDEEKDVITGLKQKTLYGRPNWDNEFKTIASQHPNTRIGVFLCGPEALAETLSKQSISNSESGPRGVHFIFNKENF
Chain of NADPH oxidase 4 (Homo sapiens) (Q9NPH5 whole entry, looked up): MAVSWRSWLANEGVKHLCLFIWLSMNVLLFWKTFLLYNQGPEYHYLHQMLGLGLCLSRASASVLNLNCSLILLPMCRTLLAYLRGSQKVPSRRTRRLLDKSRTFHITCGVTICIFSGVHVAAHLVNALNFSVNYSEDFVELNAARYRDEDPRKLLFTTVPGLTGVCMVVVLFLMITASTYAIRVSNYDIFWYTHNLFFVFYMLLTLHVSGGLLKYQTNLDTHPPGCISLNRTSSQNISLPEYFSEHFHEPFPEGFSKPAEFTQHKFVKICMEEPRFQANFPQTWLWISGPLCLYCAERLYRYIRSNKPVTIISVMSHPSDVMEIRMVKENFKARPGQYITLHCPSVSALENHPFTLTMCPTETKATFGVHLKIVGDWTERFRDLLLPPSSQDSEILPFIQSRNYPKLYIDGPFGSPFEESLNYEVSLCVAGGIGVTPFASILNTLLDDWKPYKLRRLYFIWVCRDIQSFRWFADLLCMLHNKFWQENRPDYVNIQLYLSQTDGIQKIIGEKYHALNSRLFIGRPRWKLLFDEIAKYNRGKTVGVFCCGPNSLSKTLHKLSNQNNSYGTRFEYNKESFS
Chain of Streptavidin (Streptomyces avidinii) (P22629 whole entry, looked up): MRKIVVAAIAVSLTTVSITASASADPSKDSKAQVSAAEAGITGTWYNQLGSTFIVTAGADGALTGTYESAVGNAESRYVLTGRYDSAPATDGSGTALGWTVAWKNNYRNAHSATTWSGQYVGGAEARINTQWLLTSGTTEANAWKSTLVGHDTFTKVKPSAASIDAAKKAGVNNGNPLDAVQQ

Row | Compound | composite z-score [1] | z-score [2] | z-score [3] | z-score [4] | z-score [5] | composite z-score [6] | composite z-score [7] | composite z-score [8] | composite z-score [9] | composite z-score [10] | z-score [11] | composite z-score [12] | z-score [13] | z-score [14] | z-score [15] | z-score [16] | z-score [17] | z-score [18] | z-score [19] | z-score [20]
1 | O=C1C2C=CC(C(O)c3cccc(O)c3)N(Nc3ccccc3F)C2C(=O)N1c1ccccc1 (stereo not given) | -0.333 | -6.08 (inactive) | -2.21 (inactive) | -0.471 (inactive) | -0.556 (inactive) | -0.344 | -0.21 | -0.701 | 0.239 | 0.0048 | 0.906 (inactive) | 0.137 | 9.49 (active) | 1.43 (inactive) | 0.868 (inactive) | 0.0443 (inactive) | 3 | -4.98 (inactive) | -5.16 (inactive) | -6.27
2 | CCOC(=O)C1=CC[C@@H](c2ccccc2)N(S(=O)(=O)C[Si](C)(C)C)[C@H]1c1ccccc1 | 0.389 | -2.78 (inactive) | -0.667 (inactive) | -0.63 (inactive) | 1.56 (inactive) | 1.48 | 0.127 | 0.899 | 0.799 | 0.257 | -2.2 (inactive) | 0.0437 | 2.05 (inactive) | 1.83 (inactive) | 0.0192 (inactive) | 0.999 (inactive) | -0.692 | 0.324 (inactive) | -1.26 (inactive) | 0.839
3 | CCCCCN1CC=CC23O[C@@H]4C=CCOC(=O)[C@@H]4[C@H]2C(=O)N(CCCCCO)[C@@H]3C1=O (stereo not given in full) | -0.659 | -0.211 (inactive) | -1.51 (inactive) | -1.45 (inactive) | -0.151 (inactive) | -0.735 | -0.213 | 0.459 | 2.16 | 0.32 | 1.73 (inactive) | -0.0766 | 1.47 (inactive) | 0.702 (inactive) | 1.45 (inactive) | 0.601 (inactive) | 0.461 | 1.35 (inactive) | 0.575 (inactive) | 1.94
4 | CN(C)C(=O)[C@]1(Cc2ccccc2)N=C(c2ccc(OCCCO)cc2)O[C@@H]1c1ccccc1 | 0.0831 | -3.35 (inactive) | 0.18 (inactive) | 1.24 (inactive) | 0.14 (inactive) | 0.589 | 0.0184 | 0.193 | 0.71 | -0.46 | -0.855 (inactive) | -0.13 | 28.8 (active) | 23.9 (active) | -0.0356 (inactive) | 2.51 (inactive) | -0.0744 | 0.945 (inactive) | -0.372 (inactive) | -1.73
5 | C=CCOC(=O)[C@H]1[C@@H]2C(=O)O[C@@H](c3ccccc3)[C@@H](c3ccccc3)N2[C@@H](c2ccc(OCCOC(=O)[C@H]3C[C@H]4C(=O)NCC(=O)N4[C@H]3c3ccc(O)cc3)cc2)[C@]12C(=O)Nc1ccc(I)cc12 | 0.112 | -0.402 (inactive) | -1.01 (inactive) | -0.13 (inactive) | -0.8 (inactive) | 0.343 | -0.0736 | 0.406 | 0.349 | 1.55 | 0.345 (inactive) | 0.0359 | 2.6 (inactive) | 2.66 (inactive) | 1.02 (inactive) | 1.33 (inactive) | 0.839 | 1.54 (inactive) | 1.5 (inactive) | 1.22
6 | COC(=O)[C@@]1(Cc2ccccc2CN=[N+]=[N-])COC(c2ccc(OCCCO)cc2)=N1 | -1.09 | -3.56 (inactive) | -0.0995 (inactive) | 1.19 (inactive) | -0.244 (inactive) | -1.25 | -0.203 | -3.23 | -2.37 | -1.15 | -0.156 (inactive) | 0.2 | 23.8 (active) | 9.9 (active) | 4.61 (inactive) | 0.959 (inactive) | 0.202 | -3.07 (inactive) | -0.519 (inactive) | -3.18
7 | CO[C@H]1O[C@H](CO)[C@@H](OC(=O)Nc2ccc(C(F)(F)F)cc2)[C@H](OC(=O)Nc2ccccc2-c2ccccc2)[C@@H]1OC(=O)Nc1ccccc1-c1ccccc1 | 0.229 | -4.02 (inactive) | 0.821 (inactive) | 0.148 (inactive) | 0.892 (inactive) | 1.02 | 0.228 | 0.363 | 0.979 | 1.34 | 0.0065 (inactive) | 0.534 | 4.11 (inactive) | 1.04 (inactive) | 0.14 (inactive) | 0.817 (inactive) | 0.672 | -0.803 (inactive) | -0.549 (inactive) | -1.23
8 | C#CCN([C@H](/C=C/C1CC1)[C@@H](O)Cc1ccccc1)[C@@H](Cc1ccccc1)C(=O)OC | -0.48 | -2.91 (inactive) | -0.669 (inactive) | 3.21 (inactive) | -0.765 (inactive) | 0.483 | 0.0013 | 0.0515 | -0.409 | 1.08 | 1.3 (inactive) | 0.0531 | 2.62 (inactive) | 1.78 (inactive) | -0.345 (inactive) | 1.28 (inactive) | 0.296 | -0.293 (inactive) | 0.396 (inactive) | -2.6
9 | C=C(COC)/C(=C/C[C@H](OC(=O)c1ccncc1)c1cccc(OCCO)c1)c1cnc2ccccc2c1 | 0.154 | 0.0839 (inactive) | 0.0918 (inactive) | 0.769 (inactive) | 0.506 (inactive) | 1.7 | 0.322 | 0.839 | 0.897 | 2.02 | -0.223 (inactive) | 0.317 | 9.54 (active) | 0.936 (inactive) | 0.426 (inactive) | 0.431 (inactive) | 0.231 | -0.0605 (inactive) | 0.24 (inactive) | -0.3
